ELG1 genotox = genotoxicity induction in ELG1-luciferase HEK293T cells | 330,000 tested, 1.3% active | AID 504466 | HEK293T ELG1-luciferase reporter, luminescence, 16 h | Potency, µM (titrated, usually from 46 µM), for the others: at the highest dose activity change, positive = activation, hits mostly activators; further: % of control where 0% means no effect; nearly all actives have a fitted effect of over 60% in size
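ELG1-luciferase HEK293T cells, 2,000/well; compound pinned in; 16 hr, 37 °C, 5% CO2; ONE-Glo, 30 min RT; luminescence on CCD imager.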
FLuc counter = inhibits or activates purified firefly luciferase, miR-21 counter-screen. P08659. purified FLuc, Km substrates, luminescence inhibition. Potency, µM (doses to about 57.5 µM), for inactives: at the highest dose activity change, negative = inhibition, usual class: inhibitors. 360,000 tested, 6.9% active;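 further: plate controls were vehicle for no effect and reference inhibitor for full effect; nearly all actives have a fitted effect of over 55% in size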
Target sequence (P08659 whole entry, looked up): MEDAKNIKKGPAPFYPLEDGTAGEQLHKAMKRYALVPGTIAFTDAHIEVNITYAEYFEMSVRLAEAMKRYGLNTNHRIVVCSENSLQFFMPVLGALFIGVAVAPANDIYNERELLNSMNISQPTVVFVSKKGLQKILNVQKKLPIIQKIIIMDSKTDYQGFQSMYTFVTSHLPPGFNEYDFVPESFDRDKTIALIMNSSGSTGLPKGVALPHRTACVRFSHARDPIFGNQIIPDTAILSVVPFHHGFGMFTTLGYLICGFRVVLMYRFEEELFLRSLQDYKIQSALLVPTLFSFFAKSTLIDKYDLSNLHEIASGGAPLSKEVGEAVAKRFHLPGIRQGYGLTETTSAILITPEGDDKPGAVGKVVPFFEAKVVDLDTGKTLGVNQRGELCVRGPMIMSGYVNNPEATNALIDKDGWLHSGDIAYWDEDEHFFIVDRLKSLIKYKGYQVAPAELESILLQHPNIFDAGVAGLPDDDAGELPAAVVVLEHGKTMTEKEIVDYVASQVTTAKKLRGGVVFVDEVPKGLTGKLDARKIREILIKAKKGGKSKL
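Purified P. pyralis luciferase, 10 nM final, with Km-level 10 uM D-luciferin and 10 uM ATP in 50 mM Tris acetate pH 7.5, 10 mM Mg acetate, 0.01% Tween-20, 0.05% BSA; 6-point qHTS titration about 60 µM downward; luminescence read.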
NPC1 promoter act = activators of NPC1 promoter; AID 485313; Potency, µM (doses to about 9.22 µM), inactives show at the highest dose activation, usual class: activators; Huh7 NPC1 promoter luciferase reporter, 24 h; 320,000 tested, 2.4% active; further: % of control where 0% means no effect; nearly all actives have a fitted effect of over 60% in size
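Huh7 reporter cells (NPC1 promoter driving luciferase) are dosed with compound for 24 h at 37 °C, 5% CO2; luciferase detection reagent is then added and luminescence measured after 10 min at ambient temperature.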
SMN2 splice up = increases expression of the SMN2 splice variant. HEK293 SMN2-luciferase splicing reporter, luminescence, 30-36 h. Potency, µM (highest dose often 46.1 µM), for inactives: at the highest dose activity change, positive = activation, hits mostly activators. 210,000 tested, 2.8% active; further: % of control where 0% means no effect; nearly all actives have a fitted effect of over 55% in size
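HEK293 cells carry an SMN2 […]–luciferase reporter in which exon 7 inclusion puts luciferase in frame. Cells were plated 10-12 h before compound addition, then incubated 30-36 h at 37C. ONE-Glo luminescence was read; sodium butyrate at 4.5 mM final served as control.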
Rab9 prom act = Rab9 promoter activation; 320,000 tested, 2.8% active; Huh7 Rab9 promoter-luciferase reporter, luminescence, 24 h; AID 485297; Potency, µM (highest dose often 9.22 µM), inactives show at the highest dose activation, negative = inhibition, actives largely listed as activators; further: % of control where 0% means no effect; nearly all actives have a fitted effect of over 60% in size
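Promoter activation is measured as luciferase luminescence in Huh7 cells stably transfected with a Rab9 promoter–luciferase construct, following 24 h compound exposure at 37 °C and 10 min reagent incubation at ambient temperature.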
Active calls of the source: *; [ ] = another dose, or the depositor's remark. In the library only some 7.4% were active in any assay of this set; here they are far more common. The call rests on the fitted dose curve; in most records, active means well fitted curve in the direction sought with a large enough effect; inconclusive means small, poorly fitted or top-dose-only effect, or another doubt; inactive means no such curve, though single readings can be large; an effect the other way counts as inactive or inconclusive. Potency means the concentration at half of the fitted maximal effect.

For Cc1c(CNC2CCC(C)CC2)c(C(=O)O)c(C)n1Cc1ccc(Cl)cc1 (stereo not given) the results were FLuc counter -2.0% and SMN2 splice up 6.5%.
Screening Cc1ccccc1OCc1nc2ccccc2[nH]1 returned ELG1 genotox inconclusive, FLuc counter 4.78µM*, NPC1 promoter act inconclusive and Rab9 prom act 1.78µM*.
For COc1ccc(NC(=O)c2ccc(N(C)S(C)(=O)=O)cc2)cc1OC the results were ELG1 genotox 0.9%, FLuc counter -10.3%[2.3 µM], NPC1 promoter act 7.9%, SMN2 splice up 16.4% and Rab9 prom act 10.8%.
O=C(c1ccccc1)c1cc2ccc(O)cc2oc1=O was read as ELG1 genotox 5.6%, FLuc counter 19µM*, NPC1 promoter act 23.1%, SMN2 splice up 0.5% and Rab9 prom act 13.7%.
For CCn1c(SCc2nc3ccccc3s2)nnc1-c1ccccc1 the results were ELG1 genotox 13µM*, FLuc counter 15.1µM*, NPC1 promoter act 3.1%, SMN2 splice up -3.3% and Rab9 prom act 1.0%.
For O=c1sc(Nc2ccccc2)nc2ccccc12 the results were ELG1 genotox 0.9%, FLuc counter -1.3%, NPC1 promoter act -2.2% and Rab9 prom act -3.4%.
CC(C)(C=O)C1=CC(=O)c2ccccc2C1=O was read as ELG1 genotox -7.5%, FLuc counter inconclusive, NPC1 promoter act -30.4%, SMN2 splice up -15.5% and Rab9 prom act -34.0%.
Cc1oc(-c2ccoc2)nc1CN(CC1CCC(=O)N1)C(C)C (stereo not given) was read as ELG1 genotox 3.5%, FLuc counter -1.3%, NPC1 promoter act -3.6% and Rab9 prom act -1.3%.
For COc1nc(-c2ccccc2)ccc1-c1noc(-c2cccnc2)n1 the results were ELG1 genotox -3.6%, FLuc counter inconclusive, NPC1 promoter act 26.8% and Rab9 prom act inconclusive.
O=C(NNC(=O)c1cccc2ccccc12)c1ccc(-c2ccccc2)cc1 was read as ELG1 genotox 5.3%, FLuc counter 2.4%, NPC1 promoter act -3.4%, SMN2 splice up -31.7% and Rab9 prom act -5.5%.
`C/C(=N\OC(=O)c1ccc(F)cc1)c1nccs1` gave ELG1 genotox -0.6%, FLuc counter 0.675µM*, NPC1 promoter act -3.8%, SMN2 splice up -6.3% and Rab9 prom act 3.1%.
`O=C(Nc1ccc(Br)cc1)c1ccc2c(c1)OCO2` gave ELG1 genotox 8.2µM*, FLuc counter 2.13µM*, NPC1 promoter act 1µM* and Rab9 prom act 0.708µM*.
Screening Cc1nc(SCC(=O)c2cccs2)c2oc3ccccc3c2n1 returned ELG1 genotox inconclusive, FLuc counter 9.53µM*, NPC1 promoter act inconclusive, SMN2 splice up 10µM* and Rab9 prom act 3.98µM*.
CC(=O)NC1=NC(=O)/C(=C/c2cc(C)n(-c3ccc(NC(C)=O)cc3)c2C)S1 was read as ELG1 genotox -3.9%, FLuc counter 5.36µM*, NPC1 promoter act inconclusive, SMN2 splice up 11.5% and Rab9 prom act inconclusive.
Screening O=C(CNC(=O)c1ccccc1F)c1ccccc1 returned ELG1 genotox 4.11µM*, FLuc counter 3.38µM*, NPC1 promoter act 0.447µM* and Rab9 prom act 0.447µM*.
For Nc1cccc2c1C(=O)N(C(=O)/C=C/c1cccc(Br)c1)C2=O the results were ELG1 genotox 7.8%, FLuc counter inconclusive, NPC1 promoter act -8.3% and Rab9 prom act -7.9%.
For Cc1nc(Nc2ccccc2)sc1-c1ccccc1 the results were ELG1 genotox inconclusive, FLuc counter 0.338µM*, NPC1 promoter act 1.26µM* and Rab9 prom act 0.398µM*.
Cc1ccc(CNC(=O)c2ccc(N3Cc4ccccc4Oc4ncccc43)s2)cc1 was read as FLuc counter -11.1% and SMN2 splice up 1.7%.
For O=C(NC(=O)c1ccccc1O)c1ccc(C(F)(F)F)cc1 the results were ELG1 genotox 5.2%, FLuc counter 3.01µM*, NPC1 promoter act inconclusive and Rab9 prom act inconclusive.
`Cc1ccc(-c2nnc(SCC#CCOC(=O)c3ccco3)o2)cc1` gave ELG1 genotox inconclusive, FLuc counter 16.9µM*, NPC1 promoter act 5.3%, SMN2 splice up -2.5% and Rab9 prom act inconclusive.
CCc1ccc(CCC(=O)O)nc1 was read as SMN2 splice up 2.3%[9.22 µM].
COc1ccc(OCc2ccc(C(=O)O)cc2)cc1 was read as ELG1 genotox 11.7%, FLuc counter 6.75µM*, NPC1 promoter act inconclusive, SMN2 splice up 5.01µM* and Rab9 prom act inconclusive.
For O=C(CCCCn1c(=O)c2ccccc2n(Cc2cccc(Cl)c2)c1=O)NCc1ccc2c(c1)OCO2 the results were FLuc counter -2.7% and SMN2 splice up 8.0%.
For COC(=O)[C@H](Cc1ccccc1)NC(=O)O[C@@H]1Cc2cc(OC)ccc2O[C@H]1c1cccc(OC)c1 the results were SMN2 splice up 2.9%.
For COc1ccc(N/C=C/C(=O)C(C)(C)C)cc1 the results were ELG1 genotox 10.0%, FLuc counter 12µM*, NPC1 promoter act -0.3% and Rab9 prom act -3.5%.
Screening COc1ccccc1/C=C\C(=O)NCC(=O)N/N=C/c1cccc(OC)c1O returned ELG1 genotox inconclusive, FLuc counter -4.0%, NPC1 promoter act -24.4% and Rab9 prom act -8.5%.
Cc1nn2c(-c3cccnc3)ccnc2c1-c1ccccc1 was read as ELG1 genotox 4.2%, FLuc counter 10.7µM*, NPC1 promoter act 22.5%, SMN2 splice up 17.5% and Rab9 prom act 28.8%.
For CN(C)S(=O)(=O)c1ccc(C(=O)NCCSc2ccccc2)cc1 the results were ELG1 genotox 10.3µM*, FLuc counter inconclusive, NPC1 promoter act inconclusive, SMN2 splice up 18.4% and Rab9 prom act inconclusive.
Screening COc1cccc2[nH]c3c(N4CCCC(C)C4)ncnc3c12 (stereo not given) returned ELG1 genotox -1.8%, FLuc counter 5.36µM*, NPC1 promoter act 15.2%, SMN2 splice up 3.9% and Rab9 prom act 28.5%.
For S=c1nc(NCCc2ccccc2Cl)c2ccccc2[nH]1 the results were ELG1 genotox 8.5%, FLuc counter -9.6%, NPC1 promoter act 3.16µM* and Rab9 prom act 3.55µM*.
`CCC(C(=O)Nc1cc(C)ccc1C)n1c(=O)c(C(F)(F)F)nc2ccccc21` (stereo not given) gave FLuc counter -3.6%.
Cc1c(CCC(=O)N[C@@H](C)C(=O)O)c(=O)oc2cc3oc4c(c3cc12)CCCC4 was read as ELG1 genotox 5.2%, FLuc counter 10.7µM*, NPC1 promoter act -2.7% and Rab9 prom act -6.4%.
`c1ccc(-c2nnc(-c3ccccc3)nn2)cc1` gave ELG1 genotox inconclusive, FLuc counter 0.379µM*, NPC1 promoter act 3.16µM* and Rab9 prom act 1.26µM*.
